PubChem BioAssay (NCATS)
Where “and” joins values, the source holds several entries; their conditions need not be identical. Identical values can stand only once. Results filed as inconclusive are left out. Some structures have more than one record in an assay (separate samples or runs), and their calls can disagree. Calls of active or inactive are those of the source. Calls come from the whole dose curve; as a rule, active = well fitted inhibition curve with a large enough effect; inconclusive = small, poorly fitted or top-dose-only effect; inactive = flat fitted curve, though single readings scatter.

Legend:
P93_24 = assay: qHTS profiling for inhibitors of Plasmodium falciparum proliferation (AID 504749);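 note: 0% = DMSO vehicle and full inhibition = artemisinin control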; settings: P. falciparum in erythrocytes, SYBR Green DNA, 72 h; series mostly up to 28.7 µM
Method in brief: (§1)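 Three-day growth assay of blood-stage parasites in erythrocytes (0.3% parasitemia, 2.5% hematocrit) at 37 C, 5% CO2, quantified by SYBR Green DNA staining after overnight detergent lysis.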

P94_40 = assay: as above; settings: P. falciparum in erythrocytes, SYBR Green DNA, 72 h; series mostly up to 28.7 µM
Method in brief: as §1

PAD = assay: as above; settings: P. falciparum in erythrocytes, SYBR Green DNA, 72 h; series mostly up to 28.7 µM
Method in brief: as §1

PC15 = assay: as above; settings: P. falciparum in erythrocytes, SYBR Green DNA, 72 h; series mostly up to 28.7 µM
Method in brief: as §1

PC26 = assay: as above; settings: P. falciparum in erythrocytes, SYBR Green DNA, 72 h; series mostly up to 28.7 µM
Method in brief: as §1

PC49 = assay: as above; settings: P. falciparum in erythrocytes, SYBR Green DNA, 72 h; series mostly up to 28.7 µM
Method in brief: as §1

SC27B = assay: as above; settings: P. falciparum in erythrocytes, SYBR Green DNA, 72 h; series mostly up to 28.7 µM
Method in brief: as §1

TAB109 = assay: as above; settings: P. falciparum in erythrocytes, SYBR Green DNA, 72 h; series mostly up to 28.7 µM
Method in brief: as §1

TAB113 = assay: as above; settings: P. falciparum in erythrocytes, SYBR Green DNA, 72 h; series mostly up to 28.7 µM
Method in brief: as §1

TAB165 = assay: as above; settings: P. falciparum in erythrocytes, SYBR Green DNA, 72 h; series mostly up to 28.7 µM
Method in brief: as §1

W2 = assay: as above; settings: P. falciparum in erythrocytes, SYBR Green DNA, 72 h; series mostly up to 28.7 µM
Method in brief: as §1

CRL-7250 = normal cell line; assay: Cytotoxic Profiling of Annotated Libraries Using Quantitative High-Throughput Screening (AID 1296008); settings: Five cell lines viability, CellTiter-Glo ATP luminescence, 48-72 h; max response: stronger effect = lower value; note: potency is the fitted concentration of half-maximal effect; for max response: % is set by controls: 0 for no effect and ±100 for the full control effect
Method in brief: (§2)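 Cytotoxicity was measured as CellTiter-Glo ATP luminescence, read after 10 min at room temperature. Compound treatment of the cells lasted 48 or 72 hr at 37 degrees Celsius in a qHTS format.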

HEK293 = assay: as above; settings: Five cell lines viability, CellTiter-Glo ATP luminescence, 48-72 h; max response: stronger effect = lower value
Method in brief: as §2

HaCat [1] = assay: as above; settings: Five cell lines viability, CellTiter-Glo ATP luminescence, 48-72 h; max response: stronger effect = lower value
Method in brief: as §2

NIH3T3 = assay: as above; settings: Five cell lines viability, CellTiter-Glo ATP luminescence, 48-72 h; max response: stronger effect = lower value
Method in brief: as §2

HACAT [2] = assay: qHTS assay to identify novel small-molecules to repurpose for Merkel cell carcinoma treatment (AID 1296009); settings: MCC and control cell lines, CellTiter-Glo viability, 72 h; series mostly up to 44.8 µM; note: potency is the fitted concentration of half-maximal effect
Method in brief: (§3)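 After compound transfer in DMSO, plates were kept 72 hr at 37 degree celsius. Luminescent ATP signal from CellTiter-Glo served as viability measure, normalized against DMSO and no-cell controls.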

HEK293T = assay: as above; settings: MCC and control cell lines, CellTiter-Glo viability, 72 h; at 44.8 µM (top of the series) unless noted
Method in brief: as §3

MCC-13 = assay: as above; settings: MCC and control cell lines, CellTiter-Glo viability, 72 h; series mostly up to 46 µM
Method in brief: as §3

MCC-26 = assay: as above; settings: MCC and control cell lines, CellTiter-Glo viability, 72 h; series mostly up to 46 µM
Method in brief: as §3

KB-3-1 = assay: Cytotoxic Profiling of Annotated Libraries Using Quantitative High-Throughput Screening (AID 1296008); settings: Five cell lines viability, CellTiter-Glo ATP luminescence, 48-72 h; max response: stronger effect = lower value; note: potency is the fitted concentration of half-maximal effect; for max response: % is set by controls: 0 for no effect and ±100 for the full control effect
Method in brief: as §2
Note: nearly all actives have a fitted effect of over 60% in size.

CC[N+](CC)(CC)CCOc1cccc(OCC[N+](CC)(CC)CC)c1OCC[N+](CC)(CC)CC
inactive: Potency (P93_24) | Potency (P94_40) | Potency (PAD) | Potency (PC15) | Potency (PC26) | Potency (PC49) | Potency (SC27B) | Potency (TAB109) | Potency (TAB113) | Potency (TAB165) | Potency (W2) | max response (CRL-7250) -17.1% and -8.63% | max response (HEK293) -0.136% | outcome (HEK293) | max response (HaCat [1]) -16.7% | outcome (HaCat [1]) | max response (NIH3T3) -12.2% | outcome (NIH3T3) | outcome (HACAT [2]) | outcome (HEK293T) | Potency (MCC-13) | Potency (MCC-26)

CN(C)c1nc(N(C)C)nc(N(C)C)n1
inactive: Potency (P93_24) | Potency (P94_40) | Potency (PAD) | Potency (PC15) | Potency (PC26) | Potency (PC49) | Potency (SC27B) | Potency (TAB109) | Potency (TAB113) | Potency (TAB165) | Potency (W2) | max response (CRL-7250) -4.79% | outcome (CRL-7250) | max response (HEK293) -4.81% and -7.03% | max response (HaCat [1]) -7.57% and -4.4% | max response (NIH3T3) 1.4% and 1.9% | Potency (MCC-13) | Potency (MCC-26)

NC(=O)NO
inactive and 10.5 µM (active): Potency (MCC-26)
active: Potency (CRL-7250) 13.2 µM | Potency (HEK293) 0.0526 µM | Potency (KB-3-1) 6.62 µM | Potency (NIH3T3) 18.7 µM
inactive: Potency (P93_24) | Potency (P94_40) | Potency (PAD) | Potency (PC15) | Potency (PC26) | Potency (PC49) | Potency (SC27B) | Potency (TAB109) | Potency (TAB113) | Potency (TAB165) | Potency (W2) | max response (HEK293) 4.27% | max response (HaCat [1]) -18.6% | max response (KB-3-1) 2.92% | max response (NIH3T3) 2.15%
inactive and 2.96 µM (active): Potency (MCC-13)

COc1ccc2c(c1)c(CC(=O)O)c(C)n2C(=O)c1ccc(Cl)cc1
inactive: outcome (CRL-7250) | max response (HEK293) -16.4% | outcome (HEK293) | max response (HaCat [1]) -5.33% | outcome (HaCat [1]) | max response (NIH3T3) -1.64% and 1.2% | outcome (HACAT [2]) | outcome (HEK293T) | Potency (MCC-13) | Potency (MCC-26)

C[C@H]1c2cccc(O)c2C(O)=C2C(=O)[C@]3(O)C(O)=C(C(N)=O)C(=O)[C@@H](N(C)C)[C@@H]3[C@@H](O)[C@@H]21
inactive: max response (CRL-7250) -2.19% | outcome (CRL-7250) | max response (HEK293) -8.48% | outcome (HaCat [1]) | max response (KB-3-1) 10.8% and -8.7% | max response (NIH3T3) 1.59% | outcome (NIH3T3) | outcome (HACAT [2]) | Potency (MCC-13) | Potency (MCC-26)

NC(=O)OCC(COC(N)=O)c1ccccc1
inactive: Potency (P93_24) | Potency (P94_40) | Potency (PAD) | Potency (PC15) | Potency (PC26) | Potency (PC49) | Potency (SC27B) | Potency (TAB109) | Potency (TAB113) | Potency (TAB165) | max response (CRL-7250) 2.98% and -7.95% | max response (HEK293) -9.25% | outcome (HEK293) | outcome (HaCat [1]) | max response (KB-3-1) -1.19% | max response (NIH3T3) -0.687% | outcome (NIH3T3) | outcome (HACAT [2]) | outcome (HEK293T) | Potency (MCC-13) | Potency (MCC-26)
